# This is part of a sample that, as a whole, favours compounds with a hit. Of some 79,000 tested, about 15% had one in any assay. Values without a mark were called inactive. Activity calls are given as the source filed them. Cut-off read from the data, not from the text of the source: active = growth inhibition above about 70%; inactive = the rest.
# How the values were obtained:
# [1] = NCI Yeast Anticancer Drug Screen. Data for the rad50 strain (AID 155);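 note: 0% = growth of vehicle-only cultures of the same strain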; conditions: S. cerevisiae rad50 strain growth inhibition, active compounds read high
# Outline: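 Yeast carrying a defined DNA repair defect were exposed to test compounds, and growth was compared with vehicle-treated controls to give percent inhibition.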
# [2] = NCI Yeast Anticancer Drug Screen. Data for the mec2-1 strain (AID 157); conditions: S. cerevisiae mec2-1 strain, active compounds read high
# Outline: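 Readout is yeast growth inhibition, normalised to vehicle-treated controls, in the mec2-1 strain exposed to compound.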
# [3] = NCI Yeast Anticancer Drug Screen. Data for the sgs1 mgt1 strain (AID 161);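 note: 0% = growth of cultures given vehicle only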; conditions: S. cerevisiae sgs1 mgt1 strain, active compounds read high
# Outline: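 This yeast growth screen uses a strain with defined DNA-repair lesions; compound-treated growth is compared with vehicle-treated growth.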
# [4] = NCI Yeast Anticancer Drug Screen. Data for the cln2 rad14 strain (AID 165);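 note: 0% = growth equal to vehicle treated cultures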; conditions: S. cerevisiae cln2 rad14 strain, active compounds read high
# Outline: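 Relative to vehicle controls, growth inhibition of compound-treated cln2 rad14 yeast was recorded.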
# [5] = NCI Yeast Anticancer Drug Screen. Data for the bub3 strain (AID 167); conditions: S. cerevisiae bub3 mutant strain, active compounds read high
# Outline: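 Compounds were applied to a genetically altered yeast strain carrying a cell-cycle control defect. Growth inhibition was scored against vehicle-treated controls.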
# [6] = NCI Yeast Anticancer Drug Screen. Data for the mlh1 rad18 strain (AID 175); conditions: S. cerevisiae mlh1 rad18 strain growth inhibition, active compounds read high
# Outline: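 Test agents were incubated with a yeast strain of defined genotype (DNA damage repair defect). Inhibition of growth was derived by comparison with vehicle-exposed cultures.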
# [7] = at 5.0 µM (retest, dose inferred, filed as 0.5)
# [8] = at 50.0 µM (retest, dose inferred, filed as 5.0)
Compound,"growth inhibition [1, 7]","growth inhibition [1, 8]",growth inhibition ([1]; at 50.0 µM),"growth inhibition [2, 7]","growth inhibition [2, 8]",growth inhibition ([2]; at 50.0 µM),"growth inhibition [3, 7]","growth inhibition [3, 8]",growth inhibition ([3]; at 50.0 µM),"growth inhibition [4, 7]","growth inhibition [4, 8]",growth inhibition ([4]; at 50.0 µM),"growth inhibition [5, 7]","growth inhibition [5, 8]",growth inhibition ([5]; at 50.0 µM),"growth inhibition [6, 7]","growth inhibition [6, 8]",growth inhibition ([6]; at 50.0 µM)
O=C(O)CCCNc1ncc2c(n1)-c1ccccc1OC2,19%,7%,65.5%,11%,9%,51%,8%,12%,-3.35%,20%,15%,-26%,14%,8%,-22.9%,12%,9%,-9.3%
C=CCC1=C(C)C(OC(=O)/C=C/c2ccccc2Cl)CC1=O (configuration not stated),17%,81% (active),86.2% (active),0%,88% (active),85.1% (active),13%,88% (active),72.2% (active),-6%,89% (active),69%,3%,90% (active),95.4% (active),8%,89% (active),84.3% (active)
CC(C)C1=CC23CCC4C(C)(C(=O)O)CCCC4(C)C2CC1c1c(O)ccc(O)c13 (configuration not stated),30%,98% (active),99.3% (active),75% (active),100% (active),99.3% (active),51%,99% (active),99.3% (active),28%,98% (active),99.2% (active),31%,99% (active),99.2% (active),81% (active),99% (active),99% (active)
Cc1ccc(N2C(c3ccccc3)=CC(=C3C=CC(=O)C=C3)C=C2c2ccccc2)cc1,9%,71% (active),94.2% (active),12%,83% (active),98.5% (active),7%,83% (active),93.7% (active),-5%,71% (active),78.9% (active),7%,80% (active),92.5% (active),13%,89% (active),96.8% (active)
COc1ccc2nc3cc(Cl)ccc3c(NCCC[N+](C)(C)CCCCCCCCCC[N+](C)(C)CCCNc3c4ccc(Cl)cc4nc4ccc(OC)cc34)c2c1,44%,98% (active),96% (active),22%,98% (active),88.3% (active),29%,98% (active),95.8% (active),24%,94% (active),55.8%,21%,98% (active),6.45%,41%,99% (active),96.2% (active)
CCO/C=C1/N=C(c2cc(Cl)cc([N+](=O)[O-])c2)OC1=O,4%,-7%,11.7%,-2%,12%,1.3%,-15%,2%,13.7%,18%,22%,-60.5%,6%,5%,-8.75%,-15%,6%,9.15%
O=C(c1ccccc1)c1ccc(Cl)cc1,-1%,-16%,66.2%,-3%,-5%,37.4%,2%,4%,74.2% (active),1%,2%,-3%,-42%,0%,73.8% (active),1%,2%,81.5% (active)
C=CCN1CCC(OC(=O)C(O)(/C=C\CC)C2CCCC2)CC1 (configuration not stated),19%,61%,68.8%,13%,40%,48.9%,37%,63%,70.2% (active),17%,75% (active),62.8%,12%,83% (active),61.6%,7%,67%,59.5%
CCOC(=O)C1c2[nH]c3ccccc3c2CCN1C(=O)c1ccc(OC)o1 (configuration not stated),0%,71% (active),83.5% (active),-36%,60%,79.8% (active),13%,80% (active),82% (active),7%,81% (active),67.7%,-17%,76% (active),84.3% (active),-12%,73% (active),83.2% (active)
CCCCCCCCCCCCNCC#N,8%,18%,89.9% (active),11%,10%,72.2% (active),-2%,17%,85.1% (active),0%,15%,48.4%,4%,52%,83.5% (active),5%,29%,93% (active)
CCCCC(=O)N/N=C(\C)[C@]1(O)Cc2c(O)c3c(c(O)c2[C@@H](OC2CC(N)C(O)C(C)O2)C1)C(=O)c1c(OC)cccc1C3=O (some centres not stated),64%,97% (active),98.7% (active),-12%,97% (active),99.2% (active),17%,97% (active),51.5%,8%,89% (active),97.1% (active),15%,98% (active),98.5% (active),17%,97% (active),98.5% (active)
COc1ncnc2nc(SC)[nH]c12,-1%,-2%,99.7% (active),1%,-2%,99.8% (active),-1%,-4%,99.6% (active),0%,-2%,99.7% (active),-1%,-4%,99.7% (active),0%,-4%,99.5% (active)
CCCCC1(CC)COC(c2ccccc2OC)OC1 (configuration not stated),-6%,88% (active),-28.4%,-5%,88% (active),2.45%,-1%,81% (active),5.5%,-9%,65%,-9.85%,31%,92% (active),76.5% (active),-2%,87% (active),-17.2%
O=[N+]([O-])c1c[nH]c2ncnc(SCc3ccccc3)c12,98% (active),98% (active),100% (active),99% (active),99% (active),99.3% (active),99% (active),99% (active),99.2% (active),86% (active),99% (active),94.3% (active),97% (active),99% (active),98.7% (active),98% (active),98% (active),98.9% (active)
CCN(CC)CCC(=O)/C=C/c1ccc(C)cc1,4%,97% (active),57.4%,9%,99% (active),10.9%,4%,99% (active),18.6%,3%,97% (active),50%,7%,99% (active),15.1%,6%,99% (active),24.1%
O=C(/C=C\c1ccc(Cl)c(Cl)c1)c1cccs1,13%,-9%,58.9%,-2%,4%,64.4%,4%,-25%,92.2% (active),-6%,-3%,51.6%,-4%,11%,89.7% (active),-3%,6%,85.5% (active)
CC/C(=C(/CC)c1ccc([O-])cc1)c1ccc([O-])cc1.CC/C(=C(\CC)c1ccc([O-])cc1)c1ccc([O-])cc1.O=C([CH-]C(=O)c1ccccc1)c1ccccc1.O=C([CH-]C(=O)c1ccccc1)c1ccccc1.O=C([CH-]C(=O)c1ccccc1)c1ccccc1.O=C([CH-]C(=O)c1ccccc1)c1ccccc1.[Ti+4].[Ti+4],84% (active),96% (active),77.3% (active),97% (active),97% (active),84% (active),97% (active),96% (active),84.4% (active),94% (active),96% (active),80% (active),98% (active),88% (active),60.9%,94% (active),93% (active),80% (active)
Clc1ccc(C2=NCON=C2c2ccc(Cl)cc2)cc1,17%,97% (active),87.9% (active),7%,99% (active),90.5% (active),10%,99% (active),91% (active),9%,98% (active),89.5% (active),20%,99% (active),90.8% (active),7%,97% (active),-18.7%
CCOC(=O)c1sc2[n+](c1C)C(=O)/C(=C/c1ccc([N+](=O)[O-])cc1)S2,4%,71% (active),95.5% (active),4%,74% (active),96.9% (active),16%,86% (active),97% (active),-4%,79% (active),90.5% (active),-23%,46%,96.8% (active),23%,89% (active),97% (active)
